# PubChem BioAssay AID449762 (Southern Research Specialized Biocontainment Screening …, 2010)
# The whole screen tested about 330,000 compounds, of which about 1,900 (0.58%) were called active. About 4% were inconclusive and are not listed. These entries were drawn from the full list. Potency and affinity values are given separately. A number with no mark means an inactive call. Cut-off read from the data, not from the text of the source: inconclusive = inhibition above about 70% without an active follow-up result; inactive = below that.
# Assay: M. tuberculosis growth inhibition, HTS (AID 449762);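 note: bacterial growth assessed after seven days of incubation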
# Conditions: M. tuberculosis H37Rv growth inhibition, 7H9 media; at 25 µM; stronger effect = higher value
row,Compound,inhibition [%]
1,COc1cccc(CN(C)CC(=O)NCc2ccc(C)cc2)c1,7.23
2,COC(=O)CN1C(c2ccccc2)=Nc2ccc(Cl)cc2C1c1ccccc1 (configuration not stated),55.5
3,NNC(=O)CN1C(c2ccc(Cl)cc2)=Nc2ccc(Br)cc2C1c1ccccc1 (configuration not stated),0.4
4,CCCCCC(=O)Nc1cccc(C2=NOC3(C2)C[C@@H](C(N)=O)N(C(=O)c2ccc(Cl)cc2)C3)c1 (some centres not stated),-9.42
5,CCOc1ccc2nc(NC(=O)C3CCCN(S(=O)(=O)c4cccs4)C3)sc2c1 (configuration not stated),58.9
6,COc1ccc2nc(NC(=O)C3CCN(S(=O)(=O)c4cccs4)CC3)sc2c1,-5.35
7,O=C(NCC1CCCN1S(=O)(=O)c1cccs1)C(=O)Nc1cccc(F)c1 (configuration not stated),-3.47
8,CC(C)Cc1nc(SCC(=O)N2CCCC2)c2c(=O)n(C)c(=O)n(C)c2n1,5.69
9,CC(=O)NCc1cc(-c2ccc(Cl)cc2)no1,-6.41
10,O=S(=O)(NCc1cc(-c2ccc(Cl)cc2)no1)c1ccc(Cl)cc1,-3.48
11,COc1ccc(C2CC(C)=NN2C=O)cc1OC (configuration not stated),-23.4
12,C=CCC1(CC=C)CCCN1C(=O)c1cc(COc2ccc(F)c(F)c2)on1,11.7
13,O=C(c1cc(COc2ccc(-n3cncn3)cc2)on1)N1CCCC1,2.05
14,COc1ccccc1C1=NOC(C)(c2nnc(Cc3ccccc3)o2)C1 (configuration not stated),-2.16
15,Cc1ccc2oc(=O)c3cnn(CC(=O)N(CCN(C)C)Cc4ccco4)c3c2c1,-9.56
16,Cn1c(SCC(=O)NCC2CCCO2)ncc(C(=O)Nc2ccc(F)cc2)c1=O (configuration not stated),67.5
17,Cn1c(SCC(=O)NCC2CCCO2)ncc(C(=O)Nc2ccccc2)c1=O (configuration not stated),54.1
18,COC(=O)c1ccc2c(=O)[nH]c(CCl)nc2c1,37.7
19,COC(=O)c1ccc2c(=O)[nH]c(CSc3nc(-c4ccc(F)cc4)cs3)nc2c1,-1.24

row,Compound,inhibition [%]
1,COc1cc(OC)c(-c2nc3c[n+](CC(=O)c4ccccc4)ccc3n2C)cc1OC,-1.07
2,COc1cc(-c2nc3c[n+](CC(=O)c4ccccc4)ccc3n2C)cc(OC)c1OC,3.76
3,Cc1ccc(-c2nc3ncccn3c2Nc2ccc3c(c2)OCO3)o1,3.61
4,Cc1ccc(-c2nc3ncccn3c2Nc2ccc3c(c2)OCCO3)o1,3.72
5,CCOc1ccc(NS(=O)(=O)c2cc(C(=O)N3CCCC3)ccc2Cl)cc1,5.65
6,Cc1ccc(NC(=O)c2ccc(OCC3CCCO3)cc2)nc1 (configuration not stated),16.9
7,Oc1ccc(C[C@@H]2CNCCN2CC2CCCCC2)cc1,-3.4
8,Oc1ccc(C[C@H]2CNCCN2CC2CCCCC2)cc1,7.27
9,CCOC(=O)c1cc(-c2ccc3c(c2)OCCO3)n[nH]1,-1.75
10,OCCN(CCCn1c(-c2ccncc2)nc2ccccc21)c1nc(CN2CCCCC2)cs1,-3.74
11,CC(C)(C)c1ccc(C(=O)NNc2cc(N3CCOCC3)nc(N3CCOCC3)n2)cc1,1.03
12,O=C(NNc1cc(N2CCOCC2)nc(N2CCOCC2)n1)c1ccc(Cl)c(Cl)c1,-10.6
13,O=C(CSc1nc2cc(Cl)ccc2o1)N1CCOCC1,0.49
14,CCN1CCN(Cc2ccc(NC(=O)c3cc(NC(=O)c4ccc5n[nH]nc5c4)cc(OC)c3)cc2C(F)(F)F)CC1,12.9
15,CCN1CCN(Cc2ccc(NC(=O)c3cc(NC(=O)c4ccno4)cc(OC)c3)cc2C(F)(F)F)CC1,66.3
16,CC(=O)NCCC(=O)Nc1cccc(S(=O)(=O)N(C)c2ccccc2)c1,-0.05
17,Cc1ccccc1OCC(=O)N/N=C/c1ccccn1,-4.77
18,O=C(NC1(C(F)(F)F)NC(=O)N(C2CCCCC2)C1=O)C1CC1 (configuration not stated),-5.69
19,CCOC(=O)c1c(C)[nH]c(N=Nc2cccc(C)c2)c1C,15.8

row,Compound,inhibition [%]
1,CCOC(=O)c1c(C)[nH]c(N=Nc2cc(C(=O)O)cc(C(=O)O)c2)c1C,-2.43
2,COc1ccc(N2C(=O)/C(=C/c3cc(C)n(-c4ccc(C)cn4)c3C)C(=O)NC2=S)c(OC)c1,3.48
3,COc1cc(/C=N/OCC(=O)Nc2cc(C)on2)ccc1OCc1ccccc1,-2.24
4,COc1ccc(/C=N/OCC(=O)Nc2cc(C)on2)cc1OC,-6.14
5,CSCC(=O)Nc1cc(C)on1,7.76
6,Cc1cc(NC(=O)C(Cl)(Cl)Cl)no1,-0.63
7,CCCn1c(SCC(=O)Nc2ccccc2N2CCOCC2)nc2c1c(=O)n(C)c(=O)n2C,-9.47
8,CN(CCOc1ccc(Cl)cc1)C(=O)C1CCN(C(=O)c2ccc(F)cc2)CC1,-0.37
9,CCC(NC(=O)c1cc(COc2cncc(Cl)c2)on1)c1ccncc1 (configuration not stated),4.32
10,CCC(NC(=O)c1cc(COc2cncc(Cl)c2)on1)c1ccc(C)cc1 (configuration not stated),27.5
11,COc1cccc(NC(=O)CN(C)C(=O)c2ccccc2Sc2ccccc2C#N)c1,-24
12,CCOC(=O)c1cc(NC(=O)c2ccccc2)c(=O)n2c1oc1ccccc12,-3
13,Oc1c(C(c2ccccn2)N2CCCCC2)cc(Cl)c2cccnc12 (configuration not stated),3
14,Oc1c(C(c2cccs2)N2CCN(c3ccccc3)CC2)ccc2cccnc12 (configuration not stated),30.5
15,COC(=O)Cc1ccc(NC(=S)N2CCC(Cc3ccccc3)CC2)cc1,6.07
16,O=C(C1=C[C@H](c2coc3ccccc3c2=O)C[C@H](OCCCCO)O1)N1CCN(Cc2ccccc2)CC1,39.2
17,CC(CC(=O)Nc1cc([N+](=O)[O-])ccc1Cl)c1ccccc1 (configuration not stated),3.48
18,CC(CC(=O)Nc1ccc(F)c([N+](=O)[O-])c1)c1ccccc1 (configuration not stated),-6.24
19,CSCC[C@H](NC(=O)C1CCN(S(=O)(=O)c2ccc(C)cc2)CC1)C(=O)NCC1CCCO1 (some centres not stated),-8.31
